According to PubChem BioAssay AID1159580 (chemical genetic matrix, 2015):
Among all 5,500 compounds or so, about 2,000 (36%) were called active. Another 18% or so got no clear call; they are omitted. Rule as the data show it: active = normalized growth mostly below about 0.91 (no sharp cut-off); inconclusive = no clear call, values can overlap the other calls; inactive = mostly above about 0.92. The list shows a part of the results.

Assay: chemical genetic growth profiling, strain panel (AID 1159580);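 also: tested at 20 µM; growth read once vehicle control cultures reached saturation at 30 °C; 1 = growth at the plate median or of vehicle wells; lower values mean less growth of the strain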
Conditions: S. cerevisiae deletion strains, growth OD

Measured: normalized growth

Oc1cc(Cl)ccc1Oc1ccc(Cl)cc1Cl
active: locus YAL021C, strain ccr4, active compounds read low 0.0638 | locus YAL026C, strain drs2, active compounds read low 0.0609 | locus YAL030W, strain snc1, active compounds read low 0.0536 | locus YBL061C, strain skt5, active compounds read low 0.0556 | locus YBR009C, strain hhf1, active compounds read low 0.061 | locus YBR023C, strain chs3, active compounds read low 0.0591 | locus YBR171W, strain sec66, active compounds read low 0.0725 | locus YBR231C, strain swc5, active compounds read low 0.0579 | locus YBR279W, strain paf1, active compounds read low 0.0562 | locus YCL011C, strain gbp2, active compounds read low 0.0544 | locus YCL016C, strain dcc1, active compounds read low 0.0625 | locus YCL069W, strain vba3, active compounds read low 0.0589 | locus YCR088W, strain abp1, active compounds read low 0.0589 | locus YDL005C, strain med2, active compounds read low 0.0705 | locus YDL040C, strain nat1, active compounds read low 0.0546 | locus YDR001C, strain nth1, active compounds read low 0.0558 | locus YDR069C, strain doa4, active compounds read low 0.0627 | locus YDR137W, strain rgp1, active compounds read low 0.0997 | locus YDR159W, strain sac3, active compounds read low 0.0882 | locus YDR195W, strain ref2 0.117 | locus YDR297W, strain sur2, active compounds read low 0.0544 | locus YDR334W, strain swr1, active compounds read low 0.0588 | locus YDR335W, strain msn5, active compounds read low 0.0583 | locus YDR392W, strain spt3, active compounds read low 0.0729 | locus YEL003W, strain gim4, active compounds read low 0.0524 | locus YEL037C, strain rad23, active compounds read low 0.0551 | locus YEL061C, strain CIN8 (second series), active compounds read low 0.0576 | locus YER015W, strain faa2, active compounds read low 0.0585 | locus YER016W, strain bim1, active compounds read low 0.0591 | locus YER111C, strain swi4, active compounds read low 0.0671 | locus YER155C, strain BEM2 (second series), active compounds read low 0.0885 | locus YFR010W, strain ubp6, active compounds read low 0.0707 | locus YGL167C, strain pmr1, active compounds read low 0.0693 | locus YGL173C, strain kem1, active compounds read low 0.0649 | locus YGL227W, strain vid30, active compounds read low 0.0625 | locus YGL240W, strain doc1, active compounds read low 0.0739 | locus YGL253W, strain hxk2, active compounds read low 0.054 | locus YHR013C, strain ard1, active compounds read low 0.104 | locus YHR027C, strain rpn1, active compounds read low 0.059 | locus YHR030C, strain SLT2, active compounds read low 0.104 | locus YHR079C, strain IRE1, active compounds read low 0.121 | locus YHR142W, strain chs7, active compounds read low 0.0756 | locus YJL092W, strain hpr5, active compounds read low 0.0585 | locus YJL095W, strain BCK1 (second series), active compounds read low 0.0552 | locus YJL095W, strain BCK1, active compounds read low 0.127 | locus YJL115W, strain asf1, active compounds read low 0.0692 | locus YJL129C, strain trk1, active compounds read low 0.084 | locus YJL154C, strain vps35, active compounds read low 0.0565 | locus YJL164C, strain tpk1, active compounds read low 0.0601 | locus YJL166W, strain qcr8, active compounds read low 0.0623 | locus YJR066W, strain TOR1, active compounds read low -0.00201 | locus YKL160W, strain elf1, active compounds read low 0.0596 | locus YKR026C, strain gcn3, active compounds read low 0.0592 | locus YKR091W, strain srl3, active compounds read low 0.0544 | locus YLL001W, strain dnm1, active compounds read low 0.0612 | locus YLL026W, active compounds read low 0.0561 | locus YLL041C, strain sdh2, active compounds read low 0.0533 | locus YLR027C, strain aat2, active compounds read low 0.0538 | locus YLR113W, strain HOG1, active compounds read low 0.158 | locus YLR221C, strain rsa3, active compounds read low 0.0589 | locus YLR258W, strain gsy2, active compounds read low 0.0574 | locus YLR262C, strain YPT6 (second series), active compounds read low 0.0751 | locus YLR320W, strain mms22, active compounds read low 0.0752 | locus YLR342W, strain FKS1, active compounds read low 0.0642 | locus YLR357W, strain rsc2, active compounds read low 0.118 | locus YLR370C, strain arc18, active compounds read low 0.0628 | locus YLR384C, strain iki3, active compounds read low 0.057 | locus YML120C, strain ndi1, active compounds read low 0.0562 | locus YMR058W, strain fet3, active compounds read low 0.0596 | locus YMR125W, strain sto1, active compounds read low 0.0732 | locus YMR129W, active compounds read low 0.0549 | locus YMR205C, strain PFK2, active compounds read low 0.0834 | locus YMR231W, strain pep5, active compounds read low 0.0636 | locus YNL071W, strain lat1, active compounds read low 0.0584 | locus YNL183C, strain NPR1, active compounds read low 0.00315 | locus YNL209W, strain ssb2, active compounds read low 0.0563 | locus YNL248C, strain rpa49, active compounds read low 0.0865 | locus YNL322C, strain KRE1 (second series), active compounds read low 0.0621 | locus YNR049C, strain mso1, active compounds read low 0.0553 | locus YOR001W, strain rrp6, active compounds read low 0.0701 | locus YOR070C, strain gyp1, active compounds read low 0.0564 | locus YOR080W, strain dia2, active compounds read low 0.0614 | locus YOR083W, strain WHI5, active compounds read low 0.0594 | locus YOR106W, strain vam3, active compounds read low 0.066 | locus YOR231W, strain MKK1, active compounds read low 0.109 | locus YOR265W, strain rbl2, active compounds read low 0.0537 | locus YOR270C, strain vph1, active compounds read low 0.0953 | locus YOR290C, strain snf2, active compounds read low 0.0603 | locus YPL051W, strain arl3, active compounds read low 0.0598 | locus YPL078C, strain atp4, active compounds read low 0.0627 | locus YPL106C, strain sse1, active compounds read low 0.103 | locus YPL240C, strain hsp82, active compounds read low 0.0561 | locus YPL256C, strain CLN2, active compounds read low 0.121
